Test results taken from PubChem BioAssay (NCI).
About 83,000 compounds went through this panel and 20% of them were active in at least one assay; those are over-represented in the sample as a whole.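 Single-concentration screen, 48 h exposure, 96-well plates. Endpoint: percent growth. Below 10 = active.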 Values without a mark were called inactive. Active and inactive are the calls of the source.

Columns and labels:
Experiment in all cases: NCI-60 one-dose screen, 48 h (100 = growth as untreated, 0 = no growth, -100 = all killed)
Conditions in all cases: 10 µM unless noted
T-47D breast = test system: T-47D breast
BT-549 breast = test system: BT-549 breast
MDA-MB-435 melanoma = test system: MDA-MB-435 melanoma
SW-620 colon = test system: SW-620 colon
MCF7 breast = test system: MCF7 breast
HCT-116 colon = test system: HCT-116 colon
HCC-2998 colon = test system: HCC-2998 colon
KM12 colon = test system: KM12 colon

Row | SMILES | growth (T-47D breast) | growth (BT-549 breast) | growth (MDA-MB-435 melanoma) | growth (SW-620 colon) | growth (MCF7 breast) | growth (HCT-116 colon) | growth (HCC-2998 colon) | growth (KM12 colon)
1 | O=C1OC(=O)C2C1CC=CC2c1ccccc1 (stereo unspecified) | 91.5% | 93.1% | 102% | 86.7% | 89% | 97.3% | 79.9% | 
2 | COc1cc2nc(-c3ccc(-c4nn[nH]n4)cc3)[nH]c(=O)c2cc1OC | 102% | 251% | 105% | 107% | 98.9% | 104% | 114% | 126%
3 | CC(=O)[C@@H]1CC[C@]2(C(N)=O)CC[C@]3(C)[C@H](CC[C@@H]4[C@@]5(C)CCC(=O)C(C)(C)[C@@H]5CC[C@]43C)[C@@H]12 | 80.2% | 93.3% | 99.9% | 110% | 89.9% | 90.4% | 107% | 
4 | C=C1C(=O)O[C@H]2[C@H]1CC/C(COC(=O)CCCc1c[nH]c3ccccc13)=C\CC[C@@]1(C)O[C@@H]21 | 57.3% | 41.1% | 60.3% | 24.9% | 11% | -77.5% (active) | 102% | 85.7%
5 | COc1ccc2c(/C=C3/C(=O)NC(=S)NC3C)cc(=O)oc2c1 (stereo unspecified) | 88% | 103% | 102% | 103% | 90.1% | 95.6% | 96% | 99.7%
6 | CC1(C)CC[C@]2(C(=O)NCC#CCN3CCOCC3)CC[C@]3(C)C(=CC[C@@H]4[C@@]5(C)Cc6c([nH]c7ccccc67)C(C)(C)[C@@H]5CC[C@]43C)[C@@H]2C1 | 75.2% | 101% | 83.1% | 103% | 81.1% | 73.9% | 105% | 91.3%
7 | COc1cc(C(=O)c2cnc(-c3ccc4cc[nH]c4c3)[nH]2)cc(OC)c1OC | 59% | 42.9% | -28.4% (active) | 19.2% | 11.3% | -6.9% (active) | 6.12% (active) | -9.92% (active)
8 | N#Cc1c(NC(=O)c2cccc(Br)c2)sc2c1CCCC2 | 77.9% | 96.7% | 10.8% | 50.5% | 51.8% | 74.9% | 94.7% | 69.5%
9 | C[C@@H]1CN(Cc2ccc(/C=C/c3n[nH]c4ccc5nc(-c6cn[nH]c6C(F)(F)F)c6c(c5c34)CCCC6)cc2)C[C@H](C)O1 | 49.8% | 39.6% | 46.7% | -16.6% (active) | 12.4% | 4.51% (active) | 27.6% | 19.8%
10 | C#CC(=O)Nc1cccc(Nc2nc3c(c(NCc4ccccc4)n2)CCCC3)c1 | -38.7% (active) | -70% (active) | -70.6% (active) | -46.7% (active) | -39.7% (active) | -78.8% (active) | -89.3% (active) | -53.4% (active)
11 | CCN(CC)CCCC(C)Nc1cc(-c2cccc(OC(F)(F)F)c2)nc2ccc(N3CCCC3)cc12 (stereo unspecified) | -19.3% (active) | 78.7% | -84.4% (active) | -37.5% (active) | -10% (active) | -53.7% (active) | -58.2% (active) | 7.78% (active)
12 | O=S(=O)(NCCCNc1nccc(-c2c(-c3cccc(O)c3)nc3occn23)n1)c1ccc(Br)cc1 | 83.2% | 105% | 40.6% | 112% | 98.8% | 65.2% | 121% | 94.4%
13 | CCCCCCN(C)Cc1ccc(OCCOc2ccc(CN(C)CCCCCC)cc2)cc1 | -13.7% (active) | 26.2% | -17.4% (active) | -70.2% (active) | -76.3% (active) | -96.1% (active) | -87.5% (active) | -19.3% (active)
14 | Clc1ccc(C2CC(c3cccc(Nc4ccncc4)c3)=NN2c2ccc(Cl)cc2)cc1 (stereo unspecified) | 52.2% | -80.2% (active) | -79% (active) | -67.6% (active) | -41.1% (active) | -73.2% (active) | -74% (active) | -77.3% (active)
15 | Cc1ccc(C2CC(c3cccc(Nc4ccncc4)c3)=NN2c2cc(Cl)cc(Cl)c2)cc1 (stereo unspecified) | 80.3% | 101% | -63.2% (active) | -58% (active) | -45.1% (active) | -78.1% (active) | -77.7% (active) | -67.5% (active)
16 | COc1ccc(-c2nc(SCCC(C)C)nc(N/N=C(/C)c3ccc(C)cc3)c2C#N)cc1 | 87.1% | 91% | 103% | 95.2% | 91.4% | 93.2% | 99% | 93.5%

Row | SMILES | growth (T-47D breast) | growth (BT-549 breast) | growth (MDA-MB-435 melanoma) | growth (SW-620 colon) | growth (MCF7 breast) | growth (HCT-116 colon) | growth (HCC-2998 colon) | growth (KM12 colon)
17 | COc1ccc(-c2c(-c3ccccc3)noc2N)cc1OC | 99.6% | 105% | 91% | 118% | 91.2% | 100% | 110% | 94.7%
18 | Nc1nnc2cc(Cl)ccc2n1 | 93.1% | 114% | 106% | 96.5% | 88.7% | 101% | 110% | 97%
19 | O=C(N=Nc1c(O)[nH]c2ccc(F)cc12)c1cc2ccccc2[nH]1 | 88.2% | 90.2% | 99.6% | 105% | 90.1% | 93.5% | 100% | 102%
20 | CN1C(=O)N(C)C2NC(N/N=C/c3ccccc3)=NC21 (stereo unspecified) | 90.6% | 100% | 99.6% | 102% | 98.2% | 95.6% | 103% | 108%
21 | COc1cc2nc(-c3ccc(C(F)(F)F)cc3)cc(OCCCN3CCCCC3)c2cc1OC | 35.3% | 39.3% | -6.42% (active) | 30.4% | 36.2% | 25.5% | 56% | 36.6%
22 | COc1ccc(/C=N/NC(=O)c2cccc3cc[nH]c23)cc1O | 41.4% | 55.9% | -21.4% (active) | 29.8% | 8.85% (active) | 21.8% | 55.4% | 29.8%
23 | COc1ccc(C(=O)c2cc3c(N)c(C(=O)Nc4cccc(Cl)c4)sc3nc2C)cc1 | 43.8% | 78.1% | -35.2% (active) | 35.4% | 26.5% | 14.9% | 18.3% | 22.1%
24 | CCc1nc(C)cn1C(=O)OCc1nc2nc(Cl)nc(N3CCOCC3)c2[nH]1 | -47.9% (active) | -18.8% (active) | -73.6% (active) | -47.9% (active) | -22.4% (active) | -71.5% (active) | 26.5% | 20.8%
25 | CC(C)CCSc1nc(NNC(N)=O)c(C#N)c(-c2ccccc2)n1 | 99.9% | 46.7% | 109% | 112% | 103% | 38.3% | 102% | 110%
26 | COc1ccccc1C(C[N+](=O)[O-])c1c(-c2ccccc2)[nH]c2cc(C)ccc12 (stereo unspecified) | 32.2% | 80.1% | 13.8% | 54.6% | 55.6% | 53.8% | 93.6% | 63.1%
27 | COc1cc(COC(=O)CCCCC[P+](c2ccccc2)(c2ccccc2)c2ccccc2)c(OC)c2c1OCO2 | 14.7% | 55.5% | 41.8% | 58% | 47.7% | 33.2% | 64.9% | 36.1%
28 | COc1cc2nc(-c3ccc(C#N)cc3)[nH]c(=O)c2cc1OC | 112% | 293% | 103% | 110% | 100% | 94.3% | 83.1% | 111%
29 | O=C(NNc1nc(Cl)nc(N2CCN(C(c3ccccc3)c3ccccc3)CC2)n1)c1ccccc1 | 54.8% | 7.6% (active) | 58.7% | -40.7% (active) | 82.5% | -23.9% (active) | -24.5% (active) | 76.9%
30 | CCCCCOc1ccc(/C=N/Nc2cc(C)nc3ccc(Br)cc23)cc1 | 83.4% | 103% | -46.9% (active) | -61.2% (active) | -73% (active) | -79.9% (active) | -58.3% (active) | -65.5% (active)
31 | Cc1ccc2nc3c(cc2c1)CSc1nnc(-c2ccc[nH]c2=S)n1N3 | 90.8% | 97.4% | 88.2% | 102% | 94.4% | 92.5% | 107% | 99.7%
